# Legend:
# [1] = biological target: Sphingosine kinase 1 (Homo sapiens) (UniProt Q9NYA1); conditions: at 1 µM;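 further: mean SPHK1 inhibition value reported from the GSK PKIS kinase panel screen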
# [2] = biological target: T1, Sphingosine kinase 2 (Homo sapiens) (UniProt Q9NRA0); conditions: at 0.1 µM
# T1 sequence (whole entry): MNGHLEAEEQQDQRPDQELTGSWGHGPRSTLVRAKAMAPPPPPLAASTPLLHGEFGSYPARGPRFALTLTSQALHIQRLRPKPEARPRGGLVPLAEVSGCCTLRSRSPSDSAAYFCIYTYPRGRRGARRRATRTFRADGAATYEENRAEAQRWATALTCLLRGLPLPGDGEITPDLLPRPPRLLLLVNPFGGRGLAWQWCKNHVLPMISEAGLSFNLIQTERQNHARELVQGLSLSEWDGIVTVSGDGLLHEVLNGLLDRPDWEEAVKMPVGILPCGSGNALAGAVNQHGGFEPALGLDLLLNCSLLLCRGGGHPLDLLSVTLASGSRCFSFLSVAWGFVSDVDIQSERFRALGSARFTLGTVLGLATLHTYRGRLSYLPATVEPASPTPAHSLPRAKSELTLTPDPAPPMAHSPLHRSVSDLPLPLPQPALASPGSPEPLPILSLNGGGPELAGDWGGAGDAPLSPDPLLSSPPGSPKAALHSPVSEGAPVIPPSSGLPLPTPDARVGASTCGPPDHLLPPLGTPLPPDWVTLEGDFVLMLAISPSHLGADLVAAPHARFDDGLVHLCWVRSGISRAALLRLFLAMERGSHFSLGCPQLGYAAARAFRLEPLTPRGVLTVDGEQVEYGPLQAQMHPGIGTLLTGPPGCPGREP
# [3] = biological target: T1, Sphingosine kinase 2 (Homo sapiens); conditions: at 1 µM
# [4] = biological target: Casein kinase II subunit alpha (Homo sapiens) (UniProt P68400); conditions: at 0.1 µM
# [5] = biological target: Casein kinase II subunit alpha (Homo sapiens) (UniProt P68400); conditions: at 1 µM
# [6] = biological target: T2, Inhibitor of nuclear factor kappa-B kinase subunit alpha (Homo sapiens) (UniProt O15111); conditions: at 0.1 µM
# T2 sequence (whole entry): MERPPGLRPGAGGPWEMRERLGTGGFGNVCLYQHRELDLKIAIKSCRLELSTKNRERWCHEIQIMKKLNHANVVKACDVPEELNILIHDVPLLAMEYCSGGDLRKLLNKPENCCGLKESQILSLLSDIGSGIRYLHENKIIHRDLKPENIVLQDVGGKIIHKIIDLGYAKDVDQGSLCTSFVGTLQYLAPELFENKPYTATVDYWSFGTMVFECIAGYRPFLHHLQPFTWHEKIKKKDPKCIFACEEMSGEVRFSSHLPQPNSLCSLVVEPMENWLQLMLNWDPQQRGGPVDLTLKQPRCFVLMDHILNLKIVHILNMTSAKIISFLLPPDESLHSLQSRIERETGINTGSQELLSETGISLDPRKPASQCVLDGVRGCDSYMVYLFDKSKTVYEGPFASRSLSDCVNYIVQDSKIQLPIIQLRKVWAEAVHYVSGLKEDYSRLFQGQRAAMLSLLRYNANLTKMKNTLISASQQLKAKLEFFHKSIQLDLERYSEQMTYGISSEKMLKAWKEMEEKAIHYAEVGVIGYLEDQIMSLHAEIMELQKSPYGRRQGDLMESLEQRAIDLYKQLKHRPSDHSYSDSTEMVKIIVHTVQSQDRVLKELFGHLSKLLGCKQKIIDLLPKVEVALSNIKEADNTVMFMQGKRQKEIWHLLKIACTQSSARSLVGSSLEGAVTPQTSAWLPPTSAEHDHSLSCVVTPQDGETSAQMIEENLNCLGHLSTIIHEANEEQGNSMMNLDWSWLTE
# [7] = biological target: T2, Inhibitor of nuclear factor kappa-B kinase subunit alpha (Homo sapiens); conditions: at 1 µM
# [8] = biological target: T3, Inhibitor of nuclear factor kappa-B kinase subunit beta (Homo sapiens) (UniProt O14920); conditions: at 0.1 µM
# T3 sequence (whole entry): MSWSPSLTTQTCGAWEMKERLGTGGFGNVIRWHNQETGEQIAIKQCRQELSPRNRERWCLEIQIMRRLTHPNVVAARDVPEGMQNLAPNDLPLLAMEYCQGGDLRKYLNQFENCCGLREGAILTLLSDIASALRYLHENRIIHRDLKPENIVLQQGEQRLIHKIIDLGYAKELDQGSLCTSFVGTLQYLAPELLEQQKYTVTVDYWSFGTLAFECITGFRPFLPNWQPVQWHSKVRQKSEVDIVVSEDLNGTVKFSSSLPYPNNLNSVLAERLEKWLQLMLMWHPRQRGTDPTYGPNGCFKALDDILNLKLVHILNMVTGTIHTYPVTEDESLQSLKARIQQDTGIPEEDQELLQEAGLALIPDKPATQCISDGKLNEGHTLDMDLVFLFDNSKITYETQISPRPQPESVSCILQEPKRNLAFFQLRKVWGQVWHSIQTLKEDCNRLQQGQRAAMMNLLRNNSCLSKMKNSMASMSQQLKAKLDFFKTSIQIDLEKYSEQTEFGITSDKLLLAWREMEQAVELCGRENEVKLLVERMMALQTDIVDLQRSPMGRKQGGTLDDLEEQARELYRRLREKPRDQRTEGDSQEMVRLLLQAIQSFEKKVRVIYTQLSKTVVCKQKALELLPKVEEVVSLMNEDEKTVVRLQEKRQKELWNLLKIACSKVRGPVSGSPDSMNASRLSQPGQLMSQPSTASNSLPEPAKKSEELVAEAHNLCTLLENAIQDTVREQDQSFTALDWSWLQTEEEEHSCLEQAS
# [9] = biological target: T3, Inhibitor of nuclear factor kappa-B kinase subunit beta (Homo sapiens); conditions: at 1 µM
# [10] = biological target: T4, Inhibitor of nuclear factor kappa-B kinase subunit epsilon (Homo sapiens) (UniProt Q14164); conditions: at 0.1 µM
# T4 sequence (whole entry): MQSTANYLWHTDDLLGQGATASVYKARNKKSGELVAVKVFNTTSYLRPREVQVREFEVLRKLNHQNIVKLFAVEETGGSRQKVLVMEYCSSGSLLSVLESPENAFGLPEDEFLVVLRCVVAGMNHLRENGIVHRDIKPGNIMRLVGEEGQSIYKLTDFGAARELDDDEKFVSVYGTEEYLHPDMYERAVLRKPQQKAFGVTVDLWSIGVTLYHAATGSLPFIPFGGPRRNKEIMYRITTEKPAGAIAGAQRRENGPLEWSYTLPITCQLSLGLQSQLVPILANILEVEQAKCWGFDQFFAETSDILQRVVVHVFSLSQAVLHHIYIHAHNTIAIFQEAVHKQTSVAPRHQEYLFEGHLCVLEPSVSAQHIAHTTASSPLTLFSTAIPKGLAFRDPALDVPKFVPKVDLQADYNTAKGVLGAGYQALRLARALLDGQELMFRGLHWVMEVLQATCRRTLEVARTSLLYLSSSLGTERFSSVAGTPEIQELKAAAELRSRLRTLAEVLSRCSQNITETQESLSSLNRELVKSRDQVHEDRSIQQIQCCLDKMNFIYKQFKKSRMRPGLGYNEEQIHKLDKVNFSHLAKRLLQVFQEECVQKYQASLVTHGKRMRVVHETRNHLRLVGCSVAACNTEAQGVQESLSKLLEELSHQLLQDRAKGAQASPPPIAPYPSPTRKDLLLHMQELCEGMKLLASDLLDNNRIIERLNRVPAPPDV
# [11] = biological target: T4, Inhibitor of nuclear factor kappa-B kinase subunit epsilon (Homo sapiens); conditions: at 1 µM
# [12] = biological target: T5, Serine/threonine-protein kinase Nek1 (Homo sapiens) (UniProt Q96PY6); conditions: at 0.1 µM
# T5 sequence (whole entry): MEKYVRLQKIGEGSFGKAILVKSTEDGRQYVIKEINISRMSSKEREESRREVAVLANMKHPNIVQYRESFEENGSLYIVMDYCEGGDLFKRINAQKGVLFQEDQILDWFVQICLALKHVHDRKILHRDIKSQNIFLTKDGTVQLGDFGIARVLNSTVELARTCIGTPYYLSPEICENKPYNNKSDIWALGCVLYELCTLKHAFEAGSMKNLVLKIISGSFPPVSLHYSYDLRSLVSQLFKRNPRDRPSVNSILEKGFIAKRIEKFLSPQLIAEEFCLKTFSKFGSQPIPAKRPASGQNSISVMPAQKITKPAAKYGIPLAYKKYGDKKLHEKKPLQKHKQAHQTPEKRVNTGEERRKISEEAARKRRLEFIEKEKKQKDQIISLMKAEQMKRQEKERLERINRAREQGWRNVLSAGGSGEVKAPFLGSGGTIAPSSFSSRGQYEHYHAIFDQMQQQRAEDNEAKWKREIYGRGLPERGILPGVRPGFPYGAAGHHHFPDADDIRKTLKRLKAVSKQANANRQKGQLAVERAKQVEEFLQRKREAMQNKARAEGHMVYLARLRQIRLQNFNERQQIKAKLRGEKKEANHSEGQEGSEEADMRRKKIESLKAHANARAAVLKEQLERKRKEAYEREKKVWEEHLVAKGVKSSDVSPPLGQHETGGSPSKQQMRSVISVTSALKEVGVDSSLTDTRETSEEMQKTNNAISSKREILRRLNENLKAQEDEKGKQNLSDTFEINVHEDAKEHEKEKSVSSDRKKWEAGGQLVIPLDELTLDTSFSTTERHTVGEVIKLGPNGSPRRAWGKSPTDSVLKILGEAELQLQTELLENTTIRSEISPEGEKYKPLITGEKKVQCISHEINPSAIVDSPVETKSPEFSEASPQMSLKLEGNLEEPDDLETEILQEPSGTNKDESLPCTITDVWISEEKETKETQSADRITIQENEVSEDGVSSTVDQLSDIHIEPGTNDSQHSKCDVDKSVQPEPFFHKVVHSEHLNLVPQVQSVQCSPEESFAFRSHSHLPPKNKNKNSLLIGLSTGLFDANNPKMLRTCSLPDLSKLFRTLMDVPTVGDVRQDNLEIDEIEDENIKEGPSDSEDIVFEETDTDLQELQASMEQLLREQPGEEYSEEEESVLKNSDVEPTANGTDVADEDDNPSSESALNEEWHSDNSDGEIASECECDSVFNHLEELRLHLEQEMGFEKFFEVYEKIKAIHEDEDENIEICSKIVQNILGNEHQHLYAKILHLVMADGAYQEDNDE
# [13] = biological target: T5, Serine/threonine-protein kinase Nek1 (Homo sapiens); conditions: at 1 µM
# [14] = biological target: T6, Serine/threonine-protein kinase Nek2 (Homo sapiens) (UniProt P51955); conditions: at 0.1 µM
# T6 sequence (whole entry): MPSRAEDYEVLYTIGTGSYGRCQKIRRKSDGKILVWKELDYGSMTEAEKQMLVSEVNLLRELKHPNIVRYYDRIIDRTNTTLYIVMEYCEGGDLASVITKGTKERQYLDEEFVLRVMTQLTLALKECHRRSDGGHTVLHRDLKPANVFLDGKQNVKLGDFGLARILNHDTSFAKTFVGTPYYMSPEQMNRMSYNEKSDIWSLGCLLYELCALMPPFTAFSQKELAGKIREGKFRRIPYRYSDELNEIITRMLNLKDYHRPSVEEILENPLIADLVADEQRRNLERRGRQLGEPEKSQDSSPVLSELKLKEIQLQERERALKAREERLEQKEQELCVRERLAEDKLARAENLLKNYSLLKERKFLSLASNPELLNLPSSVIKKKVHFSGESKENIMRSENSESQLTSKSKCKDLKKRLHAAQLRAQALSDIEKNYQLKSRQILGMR
# [15] = biological target: T6, Serine/threonine-protein kinase Nek2 (Homo sapiens); conditions: at 1 µM
# [16] = biological target: Serine/threonine-protein kinase Nek6 (Homo sapiens) (UniProt Q9HC98); conditions: at 0.1 µM
# [17] = biological target: Serine/threonine-protein kinase Nek6 (Homo sapiens) (UniProt Q9HC98); conditions: at 1 µM
# [18] = biological target: Serine/threonine-protein kinase Nek7 (Homo sapiens) (UniProt Q8TDX7); conditions: at 0.1 µM
# [19] = biological target: Serine/threonine-protein kinase Nek7 (Homo sapiens) (UniProt Q8TDX7); conditions: at 1 µM
# [20] = biological target: T7, Serine/threonine-protein kinase Nek9 (Homo sapiens) (UniProt Q8TD19); conditions: at 0.1 µM;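 further: reported value is the mean percent inhibition of NEK9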
# T7 sequence (whole entry): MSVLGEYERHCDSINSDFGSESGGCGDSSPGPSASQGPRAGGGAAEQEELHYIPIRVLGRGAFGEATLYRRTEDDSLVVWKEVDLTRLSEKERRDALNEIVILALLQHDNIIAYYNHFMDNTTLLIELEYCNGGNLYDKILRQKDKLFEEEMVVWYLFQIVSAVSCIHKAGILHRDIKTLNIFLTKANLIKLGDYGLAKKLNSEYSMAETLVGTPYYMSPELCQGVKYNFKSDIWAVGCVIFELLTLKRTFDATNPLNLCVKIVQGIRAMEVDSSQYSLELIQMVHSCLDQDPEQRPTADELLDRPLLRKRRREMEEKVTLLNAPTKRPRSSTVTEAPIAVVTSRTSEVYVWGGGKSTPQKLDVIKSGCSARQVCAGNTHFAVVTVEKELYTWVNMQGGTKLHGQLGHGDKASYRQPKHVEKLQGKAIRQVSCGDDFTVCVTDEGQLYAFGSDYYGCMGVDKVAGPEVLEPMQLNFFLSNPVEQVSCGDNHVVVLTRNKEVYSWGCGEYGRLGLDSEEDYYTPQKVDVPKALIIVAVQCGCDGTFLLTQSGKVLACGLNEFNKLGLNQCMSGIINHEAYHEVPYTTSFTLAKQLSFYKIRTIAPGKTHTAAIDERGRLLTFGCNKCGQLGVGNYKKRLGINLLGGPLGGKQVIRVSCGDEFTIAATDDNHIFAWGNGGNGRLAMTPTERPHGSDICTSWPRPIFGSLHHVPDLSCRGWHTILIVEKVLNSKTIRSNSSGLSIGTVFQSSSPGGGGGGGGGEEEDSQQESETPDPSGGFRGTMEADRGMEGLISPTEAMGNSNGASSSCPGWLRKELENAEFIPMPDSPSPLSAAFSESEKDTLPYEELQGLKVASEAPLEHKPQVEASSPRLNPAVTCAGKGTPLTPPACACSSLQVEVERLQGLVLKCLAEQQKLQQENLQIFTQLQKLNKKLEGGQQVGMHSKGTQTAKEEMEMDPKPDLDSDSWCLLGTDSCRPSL
# Casein kinase II subunit alpha (Homo sapiens), sequence (P68400 whole entry, looked up): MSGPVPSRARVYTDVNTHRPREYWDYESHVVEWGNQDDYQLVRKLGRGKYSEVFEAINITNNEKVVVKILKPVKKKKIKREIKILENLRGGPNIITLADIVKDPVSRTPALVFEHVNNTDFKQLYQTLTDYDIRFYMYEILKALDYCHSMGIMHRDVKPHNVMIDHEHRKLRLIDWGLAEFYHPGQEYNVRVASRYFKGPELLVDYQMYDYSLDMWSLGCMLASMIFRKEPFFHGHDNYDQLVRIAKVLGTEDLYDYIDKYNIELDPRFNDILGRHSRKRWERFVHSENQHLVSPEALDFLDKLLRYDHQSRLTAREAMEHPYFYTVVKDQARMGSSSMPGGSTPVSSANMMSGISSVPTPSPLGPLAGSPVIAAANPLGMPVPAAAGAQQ
# Serine/threonine-protein kinase Nek7 (Homo sapiens), sequence (Q8TDX7 whole entry, looked up): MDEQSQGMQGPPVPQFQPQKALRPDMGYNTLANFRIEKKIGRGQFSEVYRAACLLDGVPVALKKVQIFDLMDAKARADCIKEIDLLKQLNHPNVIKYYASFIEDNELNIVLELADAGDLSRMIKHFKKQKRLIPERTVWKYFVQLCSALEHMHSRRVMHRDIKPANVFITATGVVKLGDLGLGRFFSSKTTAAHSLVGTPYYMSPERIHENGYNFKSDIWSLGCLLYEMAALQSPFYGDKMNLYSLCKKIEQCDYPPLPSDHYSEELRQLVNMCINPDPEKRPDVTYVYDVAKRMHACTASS
# Serine/threonine-protein kinase Nek6 (Homo sapiens), sequence (Q9HC98 whole entry): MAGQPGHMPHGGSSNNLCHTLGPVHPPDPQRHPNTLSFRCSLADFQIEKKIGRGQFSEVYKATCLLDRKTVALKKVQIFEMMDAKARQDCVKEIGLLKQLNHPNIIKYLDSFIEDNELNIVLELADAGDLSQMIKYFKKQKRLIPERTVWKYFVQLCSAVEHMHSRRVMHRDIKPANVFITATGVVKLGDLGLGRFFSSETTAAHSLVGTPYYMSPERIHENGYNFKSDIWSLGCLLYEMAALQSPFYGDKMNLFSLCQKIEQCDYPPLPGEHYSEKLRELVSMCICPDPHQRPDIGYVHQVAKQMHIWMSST
# Sphingosine kinase 1 (Homo sapiens), sequence (Q9NYA1 whole entry): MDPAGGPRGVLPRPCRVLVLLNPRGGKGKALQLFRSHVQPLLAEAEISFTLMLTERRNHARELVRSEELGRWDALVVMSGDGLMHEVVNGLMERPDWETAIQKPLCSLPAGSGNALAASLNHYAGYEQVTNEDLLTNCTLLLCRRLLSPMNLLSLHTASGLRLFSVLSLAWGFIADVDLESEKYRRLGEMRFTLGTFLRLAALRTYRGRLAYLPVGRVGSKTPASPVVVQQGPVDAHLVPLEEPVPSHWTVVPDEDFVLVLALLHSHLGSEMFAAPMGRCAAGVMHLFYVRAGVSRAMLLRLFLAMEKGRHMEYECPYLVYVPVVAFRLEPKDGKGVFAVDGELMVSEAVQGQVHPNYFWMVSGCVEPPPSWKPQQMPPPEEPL
compound,measurement,setting,value
NS(=O)(=O)c1ccc(N/N=C2\C(=O)Nc3ccc(C(=O)NCCc4c[nH]cn4)cc32)cc1,inhibition,[1],-1.01%
same,inhibition,[2],1.57%
same,inhibition,[3],0.18%
same,inhibition,[4],6.03%
same,inhibition,[5],18.6%
same,inhibition,[6],10.2%
same,inhibition,[7],13%
same,inhibition,[8],4.11%
same,inhibition,[9],3.92%
same,inhibition,[10],7.82%
same,inhibition,[11],19%
same,inhibition,[12],2.19%
same,inhibition,[13],-1.06%
same,inhibition,[14],5.57%
same,inhibition,[15],5.42%
same,inhibition,[16],3.45%
same,inhibition,[17],1.65%
same,inhibition,[18],4.83%
same,inhibition,[19],7.05%
same,inhibition,[20],10.2%

# From ChEMBL document CHEMBL1961873, “Compounds: GSK PKIS; Assays: Nanosyn kinase panel” (2012)
